Shown are actives, neighbours in structure and some others; about 2.4% of the full set was active somewhere.
NSD2 HMT inh: NSD2 histone methyltransferase inhibitors, primary screen, biochemical, AlphaScreen, single concentration, set 2 | NSD2 peptide methylation, 120 min | inhibition, % at 12.5 µM | actives 0.54% (n = 310,000) | AID 743445, 2014
Target sequence (O96028 whole entry, looked up): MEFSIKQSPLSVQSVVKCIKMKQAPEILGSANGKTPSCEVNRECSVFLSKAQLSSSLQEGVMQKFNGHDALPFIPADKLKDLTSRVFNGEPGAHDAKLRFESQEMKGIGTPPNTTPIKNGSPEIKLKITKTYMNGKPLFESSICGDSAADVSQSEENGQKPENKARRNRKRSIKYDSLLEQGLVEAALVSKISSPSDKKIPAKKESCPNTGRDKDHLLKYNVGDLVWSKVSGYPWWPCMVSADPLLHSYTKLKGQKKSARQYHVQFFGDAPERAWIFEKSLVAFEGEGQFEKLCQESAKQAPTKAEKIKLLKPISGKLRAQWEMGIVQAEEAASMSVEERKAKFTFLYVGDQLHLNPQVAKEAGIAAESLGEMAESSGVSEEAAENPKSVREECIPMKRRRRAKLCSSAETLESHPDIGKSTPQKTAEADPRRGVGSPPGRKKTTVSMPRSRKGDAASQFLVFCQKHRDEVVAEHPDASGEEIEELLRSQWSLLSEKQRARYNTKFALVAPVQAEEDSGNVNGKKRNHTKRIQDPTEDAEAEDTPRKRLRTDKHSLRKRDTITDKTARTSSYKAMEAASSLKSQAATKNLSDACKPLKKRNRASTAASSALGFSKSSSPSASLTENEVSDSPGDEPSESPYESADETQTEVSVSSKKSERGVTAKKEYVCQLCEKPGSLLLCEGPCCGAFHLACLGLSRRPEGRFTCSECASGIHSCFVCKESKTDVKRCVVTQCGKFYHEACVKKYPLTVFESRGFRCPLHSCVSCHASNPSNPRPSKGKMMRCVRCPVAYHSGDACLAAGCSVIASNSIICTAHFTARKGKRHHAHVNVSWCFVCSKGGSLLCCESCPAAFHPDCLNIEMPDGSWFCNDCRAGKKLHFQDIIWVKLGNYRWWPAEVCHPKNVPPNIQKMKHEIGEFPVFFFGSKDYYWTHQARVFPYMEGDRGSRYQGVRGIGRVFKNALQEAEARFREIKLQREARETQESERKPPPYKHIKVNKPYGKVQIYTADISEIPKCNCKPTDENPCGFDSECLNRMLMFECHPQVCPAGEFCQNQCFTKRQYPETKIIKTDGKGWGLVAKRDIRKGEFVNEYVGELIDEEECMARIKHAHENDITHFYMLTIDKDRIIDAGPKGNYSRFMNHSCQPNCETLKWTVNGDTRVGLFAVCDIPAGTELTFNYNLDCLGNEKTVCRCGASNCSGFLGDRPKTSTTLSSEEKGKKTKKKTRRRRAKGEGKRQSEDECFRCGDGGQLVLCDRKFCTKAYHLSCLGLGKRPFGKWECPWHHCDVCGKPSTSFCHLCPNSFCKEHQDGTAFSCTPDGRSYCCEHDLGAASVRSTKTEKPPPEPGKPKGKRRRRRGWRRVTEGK
MITF TRPM1 HTS: activators of MITF-driven TRPM1 promoter reporter, primary screen, cell-based, SK-MEL-5, luciferase, single point; actives 0.75% (n = 300,000); activation, % at 12.5 µM; SK-MEL-5 TRPM1-promoter luciferase, 24 h; % of positive control, neutral wells = 0;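 active means mean activation of at least 80% with every replicate also reaching 80%; inconclusive means mean reaches 80% but some replicate falls short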;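 further: 0% = neutral control wells and 100% = parthenolide positive control wells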
Wnt bcat act: Wnt/beta-catenin pathway activators, primary screen, cell-based, plate reader, single point. Wnt/beta-catenin reporter cell assay, activator. activation, % at 9.35 µM. actives 1.2% (n = 300,000). AID 743398, 2014; in the data active means activation above about 30%, passing the limit was not always enough; inconclusive means no clear call, values can overlap the other calls;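 further: 0% = neutral control wells and 100% = positive control wells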
miR-122 sensor: miR-122 Renilla sensor signal increase in Huh7, primary screen, miR-122 inhibitor project, cell-based, single point, plate reader. Huh7 miR-122 Renilla luciferase sensor, 48 h; neutral wells = 0, positive control = 100. AID 602342, 2012. actives 0.3% (n = 340,000). activation (reporter increase), % at 12.5 µM;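 active means mean replicate activation score at least 90 and every replicate individually at or above 90; inconclusive means only one of the two criteria met; inactive means neither criterion met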;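 further: higher luciferase means less miR-122 activity so hits act as miR-122 inhibitors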
INS-1E GSIS act: GLuc luminescence reporter in INS-1E cells, primary screen for activators of glucose-dependent secretion of insulin | actives 0.61% (n = 370,000) | activation, % at 16.6 µM | INS-1E GLuc reporter insulin secretion, 2-3 h;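 active means lowest replicate activation of at least 40%, so every replicate reaches that level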;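 further: 0% = median of neutral control wells and 100% = median of IBMX positive control wells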
DYRK1A inh: rat Dyrk1A kinase inhibitors, primary screen, biochemical, single point, plate reader | Dual specificity tyrosine-phosphorylation-regulated kinase 1A (Rattus norvegicus), Q63470 | ADP-Glo luminescence, NFATc1 peptide | inhibition, % at 12.5 µM | actives 0.43% (n = 310,000) | AID 504441, 2011;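 further: plate controls were vehicle with enzyme for no effect and no enzyme for full effect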
AlphaScreen art: AlphaScreen signal interference with preloaded methylated product, dose response, artefact control for NSD2 inhibitor project, biochemical, cherry-picked samples; shares compounds with NSD2 HMT inh; AlphaScreen artifact counterscreen, preloaded methylated H4 peptide; AC35, µM (titrated, usually from 10 µM), for the others: top-dose activity change, negative = signal loss; actives 9.4% (n = 1,500); AID 1053174, 2014; call rule not given here
Active calls of the source: *; ? = inconclusive; / = no result given; [ ] = dose if it differs, or a comment. Unless noted, no stated cut-off is given here; in the data, active means inhibition above about 50%; inactive means the rest.

SMILES | NSD2 HMT inh | MITF TRPM1 HTS | Wnt bcat act | miR-122 sensor | INS-1E GSIS act | DYRK1A inh | AlphaScreen art
O=C(C1CCCC1)N1CC(=O)N2[C@H](C1)[C@H](c1ccc(C#CC3CCCC3)cc1)[C@@H]2CO | / | / | / | / | -13 | / | /
CCCC#Cc1cnc2c(c1)C(=O)N([C@@H](C)CO)C[C@H](C)[C@@H](CN(C)S(=O)(=O)c1cccc(OC)c1)O2 | / | / | / | 35[16.7 µM] | -13 | / | /
O=[N+]([O-])c1ccc(-c2cccnc2)cc1 | 158* | 11 | -2 | -3 | -4 | / | 0%
O=Cc1ccc(OC(=O)C2CC(=O)N(c3ccc(F)cc3)C2)cc1 (centres undefined) | 125* | / | / | -5 | / | 2 | 7%
Cc1cc(NC(=O)COC(=O)c2cccc(S(=O)(=O)N3CCOCC3)c2)no1 | 108* | / | -3 | 9 | / | -3 | -2%
COc1ccccc1CN(Cc1cc2cc3c(cc2[nH]c1=O)OCCO3)Cc1nnnn1Cc1ccco1 | 60* | -9 | / | -9 | 6 | -2 | -6%
O=C(Nc1nccs1)c1ccc2nccnc2c1 | 125* | / | 23 | 1 | / | 31 | -2%
NC(=O)COC(=O)c1ccc(Cl)c(S(=O)(=O)N2CCN(c3ccc(F)cc3)CC2)c1 | 52* | 2 | -1 | / | -23 | -5 | -5%
COc1ccc(N(CC(=O)NCCSc2ccccn2)S(C)(=O)=O)cc1 | 127* | / | / | -10 | 7 | -3 | -3%
C[C@H](NC(=O)C[C@H]1C[C@@H]2c3cc(NS(C)(=O)=O)ccc3O[C@@H]2[C@H](CO)O1)c1ccccc1 | / | / | / | 2[16.7 µM] | 0 | / | /
CCCCCNc1nc(NCCCO)c(C#N)c2c1CN(C)CC2 | 51* | -10 | / | 0 | -3 | 9 | -5%
COCCNC(=O)C[C@H]1C[C@H]2c3cc(NC(=O)Nc4ccccc4)ccc3O[C@H]2[C@@H](CO)O1 | / | / | / | 1[16.7 µM] | 6 | / | /
COc1ccc(NS(=O)(=O)c2cccc(C(=O)N3CCCCCC3)c2)cc1 | 64* | -7 | -2 | / | -3 | -4 | -5%
CCCC#Cc1ccc([C@H]2[C@@H](CO)N3C(=O)CN(S(=O)(=O)Cc4ccccc4)C[C@H]23)cc1 | / | / | / | / | 8 | / | /
O=C(N[C@@H]1CC[C@H](CCNS(=O)(=O)Cc2ccccc2)O[C@@H]1CO)c1cnccn1 | / | / | / | -4[16.7 µM] | -10 | / | /
CN(C)/C=C1\C=C2C(=O)c3ccccc3N2C1=O | 144* | / | 2 | -2 | 10 | / | -3%
CC(C)(C)c1ccc(C(=O)NNc2cc(N3CCCCC3)nc(N3CCCCC3)n2)cc1 | / | -9 | / | 6 | -15 | -1 | /
COc1cccc(/C(O)=C2\C(=O)C(=O)N(c3ccccn3)C2c2ccccc2OC)c1 (centres undefined) | -1 | -2 | 5 | -2 | / | 1 | /
O=C(c1cccc(F)c1)N1CC2(C1)[C@@H](c1ccccc1)[C@@H](CO)N2C(=O)C1CCCCC1 | / | / | / | / | -5 | / | /
O=C1C=C(Nc2cccnc2)c2ccccc2C1=O | 99* | -100 | -2 | / | -48 | 30 | 0%
COCC#Cc1ccc([C@@H]2[C@@H](CO)N3C(=O)CN(C(=O)C4CCC4)C[C@@H]23)cc1 | / | / | / | / | 13 | / | /
Cc1nnc(N/N=C\c2ccc(-c3cccc(C(=O)O)c3)o2)n1N | 95* | -22 | 2 | / | 2 | 38 | 4%
O=C(CSCC(=O)N1CCOCC1)Nc1nc(-c2ccccc2)cs1 | 53* | 15 | 11 | 1 | -3 | 1 | 2%
CCOc1ccc2nc3cc(N=Nc4ccc(N)nc4N)ccc3c(N)c2c1 | 59* | -74 | / | -29 | / | 6 | -12%
CCOC(=O)c1cnc(SCc2ccc(C(C)(C)C)cc2)nc1N | -1 | / | / | -6 | / | -4 | /
Cc1[nH]n(-c2ccccc2)c(=O)c1C(C[N+](=O)[O-])c1ccc(F)cc1 (centres undefined) | 65* | 1 | / | / | -13 | 0 | -2%

Assay outcomes deposited in PubChem by Broad Institute.
